Screen size: about 370,000 compounds; about 4,100 (1.1%) were called active.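 The calls were made as follows: active = inhibition above the mean over all tested compounds plus 3 SD (cut at about 3.6% in these data); inactive = the rest.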 Only a selection was taken, and actives are over-represented in it overall.
Assay: relief of DAX-1 repression of SF-1 activity – cell-based, luminescence, SF-1 (NR5A1), full-length DAX-1, primary screen (AID 652010);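 also: 0% = DAX-1 cells with DMSO and 100% = cells lacking DAX-1 with DMSO; higher inhibition means more luminescence from relief of DAX-1 repression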
Conditions: HEK293T StAR-luciferase reporter, SF-1/DAX-1 repression relief; at 6.8 µM; hits give high values

SMILES	inhibition
Cc1cccc(C(=O)N2CCN(S(=O)(=O)N3CCCCC3)CC2)c1	1.49% (inactive)
COC(=O)c1cc(S(=O)(=O)N2CCN(c3ccccc3C)CC2)cn1C	-1.02% (inactive)
COc1ccccc1OCc1nc2ccccc2s1	4.19% (active)
Clc1ccc(-n2c(SC/C=C/c3ccccc3)nnc2-c2ccco2)cc1	-1.85% (inactive)
COc1cc(SC)ccc1C(=O)Nc1cc(C)ccn1	4.19% (active)
CCn1c(SCC(=O)NCC2CCCO2)nc2ccccc21 (centres undefined)	0.35% (inactive)
CCCCN1CCN(C(=O)c2ccc3c(c2)NC(=O)C(C)(C)O3)CC1	0.65% (inactive)
CC(=O)NC(c1cccc(F)c1)c1nc(-c2cccc(F)c2)cs1 (centres undefined)	-0.34% (inactive)
Cc1ccnc(NC(=O)C(C)N2C(=O)c3ccccc3C2=O)c1 (centres undefined)	-0.27% (inactive)
CCc1ccc(Oc2coc3cc(O)ccc3c2=O)cc1	0.76% (inactive)
CC1CCN(C(=S)c2ccc(-c3ccc(Cl)cc3Cl)o2)CC1	0.67% (inactive)
CC(C)CSc1nnc(-c2cccnc2)n1Cc1ccccc1	-1.22% (inactive)
COc1ccc(/C=C/c2c(-c3cccc(C)c3)oc3ccc(-c4ccc5c(c4)OCO5)cc23)cc1	-0.02% (inactive)
COC(=O)c1ccc(NC(=S)NN2CCOCC2)cc1	1.02% (inactive)
COc1cc(/C=N/O)ccc1OCc1ccc([N+](=O)[O-])cc1	4.6% (active)
COC(=O)[C@]12C[C@H](CC(=O)NCc3cccs3)C(=O)N(CCc3ccc(OC)c(OC)c3)C1=C[C@H](C(C)C)O[C@@H]2C1CC1	0.43% (inactive)
CC(C)CNC(=O)OCc1cn(Cc2ccc(F)cc2)nn1	-0.13% (inactive)
COC(=O)c1cc(NC(=O)c2cc(C(C)(C)C)nn2Cc2cccc(C)c2)ccc1N1CCOCC1	-0.35% (inactive)
O=C(NCc1ccco1)C1CCCN(S(=O)(=O)c2ccc(Cl)s2)C1 (centres undefined)	-1.13% (inactive)
O=C(C1CCCN1S(=O)(=O)c1ccccc1)N1CCc2ccccc2C1 (centres undefined)	-0.56% (inactive)
COc1cccc(NC(=O)C/C(C)=N/NC(=O)C2CCCCC2)c1	-0.19% (inactive)
CC1CCCN(CC(O)COc2ccc3c(c2)OCO3)C1 (centres undefined)	0.13% (inactive)
COc1ccc(C(=O)OCC(=O)Nc2cc(C)on2)cc1F	-1.4% (inactive)

SMILES	inhibition
Cc1nc(NC(=O)c2ccc3c(c2)OCCO3)ccc1Br	12.7% (active)
O=C(CSc1nnc(COc2ccccc2)n1Cc1ccco1)c1ccc2ccccc2c1	-1.45% (inactive)
CC(=O)c1cc(C#N)c(SCC(=O)Nc2nccs2)nc1C	0.62% (inactive)
COc1cc(OC)c(C(=O)NNC(=O)c2ccc(NS(=O)(=O)c3cccs3)cc2)cc1OC	4.51% (active)
CCOc1cc(C(=S)N2CCOCC2)ccc1OS(=O)(=O)c1ccc(Br)cc1	0.06% (inactive)
COC(=O)C[C@@H]1CC[C@@H]2[C@@H](COc3ccc(NC(=O)Nc4ccc(F)c(F)c4)cc3C(=O)N2C)O1	-1.81% (inactive)
CC1CCN(c2ccc(-c3ccc(NC(=O)c4ccco4)cc3)nn2)CC1	2.92% (inactive)
Cc1ccc(Cn2cc(CN3[C@@H](C)COc4cc(Br)ccc4S3(=O)=O)nn2)cc1	-0.52% (inactive)
Cc1ccccc1CN1CCCCC(NC(=O)c2cccc(C#N)c2)C1=O (centres undefined)	-1.4% (inactive)
CCOC(=O)c1c(S(=O)(=O)Nc2cccc(Cl)c2)c(C)n(C)c1C	1.63% (inactive)
CCCCCCCCNS(=O)(=O)/C=C/c1cc(C)ccc1CNC(=O)OC(C)(C)C	-1.91% (inactive)
Cc1ccc(S(=O)(=O)NCCC(=O)NCc2ccc(Cl)cc2)cc1C	0.12% (inactive)
Cc1cc(C)nc(NC(=O)/C=C/c2ccc(Cl)cc2)n1	0.12% (inactive)
CC(C)=CCc1c(O)c(CC=C(C)C)c2occ(-c3ccc(O)cc3)c(=O)c2c1O	0.21% (inactive)
Cc1cc(N=Nc2ccc3ccccc3c2)ccc1O	4.24% (active)
O=C(Nc1ncccc1O)c1ccc(S(=O)(=O)N2CCCCCC2)cc1	6.81% (active)
COc1ccc(C(=O)COC(=O)CN2C(=O)C3CC=CCC3C2=O)c(OC)c1 (centres undefined)	1.03% (inactive)
Cc1c(C=O)c2ccccc2n1CCOc1ccccc1	-1.1% (inactive)
COc1ccc(C(=O)NC2CCN(C(=O)Nc3ccc(F)cc3)CC2)cc1	-0.44% (inactive)
Cc1c(C(=O)Nc2ccccn2)oc2ccc(Br)cc12	8.27% (active)
COc1ccc(-c2c(NC(=O)c3ccco3)oc3ccc(Cl)cc3c2=O)cc1	-0.46% (inactive)
COC(=O)[C@]12C[C@H](CC(=O)NCC34CC5CC(CC(C5)C3)C4)C(=O)N(Cc3ccc(Cl)cc3Cl)C1=C[C@H](COCc1ccccc1)O[C@@H]2C	-0.93% (inactive)
Cc1ccc(C(=O)NNC(=O)c2ccc3c(c2)OCCO3)cc1	5.23% (active)

SMILES	inhibition
O=C(Nc1ccccc1)c1ccc2c(c1)OCCCO2	14.7% (active)
Brc1ccc2nc(-c3ccccc3)c(Cc3ccccc3)n2c1	0.67% (inactive)
Cc1ccc(CS(=O)Cc2ccc(C(=O)N3CCOCC3)o2)cc1 (centres undefined)	-0.29% (inactive)
O=C(c1ccc(-c2ccccc2)cc1)C1CCCN(C(=O)c2cncs2)C1 (centres undefined)	-0.34% (inactive)
COc1cc(NC(=O)c2ccc(-c3csc(C)n3)cc2)c(OC)cc1Cl	0.05% (inactive)
COc1ccc(Cn2cc(CN3[C@@H](CC(C)C)COc4cc(Br)ccc4S3(=O)=O)nn2)cc1	0.86% (inactive)
O=C(NCc1ccccc1)[C@H]1CCCN1C(=O)[C@@H]1CCCN1C(=O)c1ccc(Cl)cc1Cl	0.24% (inactive)
C/C(=N/NC(=S)Nc1ccccc1)c1ccc2c(c1)OCO2	0.83% (inactive)
CC(C)CNc1cccc2c1S(=O)(=O)N(Cc1cn(Cc3ccccc3C(F)(F)F)nn1)Cc1ccccc1O2	0.13% (inactive)
CN(CCc1ccccc1)c1ccc([N+](=O)[O-])cn1	-0.34% (inactive)
CC(=O)N1CCCN(C2=Nc3ccccc3Sc3ccccc32)CC1	-0.16% (inactive)
COc1ccc(NC(=O)C2=CC(c3ccc(OC)c(OC)c3)=NS(=O)(=O)N2C)cc1	-5% (inactive)
NS(=O)(=O)c1ccc2nc(NC(=O)CS(=O)(=O)c3ccc(F)cc3)sc2c1	0.31% (inactive)
Cc1ccnc(NC(=O)CCCOc2ccccc2)c1	0.57% (inactive)
CC(C)(O)C#Cc1ccc(CNC[C@H]2O[C@@H](n3cnc4c(=O)[nH]c(N)nc43)[C@H](O)[C@@H]2O)s1	5.95% (active)
C=CCn1c(SCC(=O)Nc2ccc(NC(C)=O)cc2)nc2sc(C)c(C)c2c1=O	4.82% (active)
COc1ccc(Nc2cc(=O)n(-c3ccccc3)c3c2c(=O)n(C)c(=O)n3C)cc1	0.33% (inactive)
Fc1ccc2cnc(-c3ccccc3)cc2c1	9.42% (active)
CC(=O)O[C@@]1(C(C)=O)CCC2[C@H]3C=C(C)C4=CC(=O)CC[C@@]4(C)C3CC[C@]21C (some centres undefined)	-0.75% (inactive)
COc1ccc(/C=C/C(=O)OCC(=O)NC2CCCCCC2)cc1OC	2.29% (inactive)
C=CCN=C1NC(c2cccc(C(F)(F)F)c2)C(C(=O)OC)=C(C)N1C (centres undefined)	-0.18% (inactive)
COC(=O)C1=C(C)N(Cc2ccccc2C(F)(F)F)C(=NCc2ccc(OC)cc2)NC1c1cccc(C(F)(F)F)c1 (centres undefined)	-2.23% (inactive)
COc1ccc(C(=NN)c2ccc(OC)cc2)cc1	0.31% (inactive)

SMILES	inhibition
Cc1ccc(-c2nc3c(C)cc(Br)cn3c2Cc2ccccc2)cc1	-0.26% (inactive)
CC(=O)Nc1ccc(S(=O)(=O)Oc2ccc(Br)cc2C(=S)N2CCOCC2)cc1	-1.94% (inactive)
COc1ccc(CNC(=O)c2cc(C(=O)C3CC3)c[nH]2)cc1	-2.24% (inactive)
Cc1ccc2nc(-c3cccnc3)c(NC3CCCC3)n2c1	-0.53% (inactive)
COc1ccc(S[C@]2(C(=O)N(C)C)CC(=O)N(c3ccc(OC)cc3)[C@@H]2c2ccc(OC)cc2)cc1	-0.46% (inactive)
CC(=NNC(N)=O)C1CC2CCC1CC2 (centres undefined)	1.47% (inactive)
O=c1oc(/C=C/c2ccccc2)nc2ccccc12	5.78% (active)
CC(C)c1ccc(Nc2nnc(SCC(=O)c3nnc(-c4ccccc4)o3)s2)cc1	5.21% (active)
c1ccc2[nH]c(-c3nc4ccccc4[nH]3)nc2c1	5.77% (active)
COc1cc(NC(=O)C2CCCN(S(=O)(=O)c3ccc(C(C)(C)C)cc3)C2)cc(OC)c1 (centres undefined)	0.97% (inactive)
CCOC(=O)c1c(NC(=S)Nc2ccccc2)sc2c1CCN(C)C2	0.23% (inactive)
COC(=O)[C@H](C(C)C)N(CCCc1cn(Cc2ccccc2)nn1)S(=O)(=O)c1ccc(F)cc1Br	-1.67% (inactive)
O=C(Oc1cccc(NC2=NS(=O)(=O)c3ccccc32)c1)c1ccncc1	0.31% (inactive)
COc1cc(/C=C/CO)cc(OC)c1O[C@@H]1O[C@H](CO)[C@@H](O)[C@H](O)[C@H]1O	0.72% (inactive)
O=C(c1cccc(C(F)(F)F)c1)N1CC[C@H]2[C@H](CCCN2Cc2cc(F)cc(F)c2)C1	0.13% (inactive)
Cc1cc(C)nc(Nc2n[nH]c(-c3ccccc3N)n2)n1	4.12% (active)
Cc1ccsc1C(=O)OCC(=O)NCCc1ccccc1	3.66% (active)
COC(=O)[C@]12C[C@H](CC(=O)NCc3ccccc3)C(=O)N(CCC3=CCCCC3)C1=C[C@H](C(C)(C)C)O[C@@H]2C	-0.82% (inactive)
CCOC(=O)N1CCN(C(=O)C[C@@H]2C(=O)N(CCc3ccc(Cl)cc3)C3=CCCC[C@]32C(=O)OCC)CC1	-2.96% (inactive)
O=C(NNC(=S)NC1CCCCC1)c1ccccc1Cl	2.28% (inactive)
